Screening data: PubChem, several laboratories
Only some compounds are listed: those with a hit (about 1.8% of all), similar ones and a draw of the others.
TLR9-MyD88 inh: inhibitors of TLR9-MyD88 association in cells, primary screen, cell-based, CHO, BLA complementation, fluorescence; CCF4 FRET ratio; Toll-like receptor 9 (Homo sapiens) + Myeloid differentiation primary response protein …; 0.21% of 340,000 active; AID 504734, 2011; inhibition, % at 4.98 µM;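 active means inhibition above the mean over all tested compounds plus 3 SD, cut at about 21% in these data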;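 further: 0% = DMSO only wells and 100% = clavulanate BLA inhibitor control wells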
Mcl1-Noxa inh: Mcl-1/Noxa binding inhibitors, primary screen, biochemical, TR-FRET, 1536-well; AID 1022, 2008; TR-FRET Mcl-1/Noxa peptide binding, 2 h; 1.5% of 220,000 active; Induced myeloid leukemia cell differentiation protein Mcl-1 (Homo sapiens), Q07820; inhibition, % at 21.7 µM;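 active means compounds that cut the protein-peptide binding signal by more than 50% relative to plate controls in a single-dose test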;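 further: His-tagged Mcl-1 with rhodamine Noxa BH3 peptide and terbium anti-His antibody; 0% = Mcl-1 plus Noxa peptide wells and 100% = peptide-only wells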
Mcl1 Bid PPI: Mcl-1/Bid binding inhibitors, primary screen, biochemical, TR-FRET, 1536-well; inhibition, % at 21.7 µM; 0.97% of 220,000 active; TR-FRET Mcl-1/Bid-Dy647 peptide binding;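 active means compounds that cut the binding signal by more than half at the single screening dose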;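 further: His-tagged Mcl-1 with europium anti-His antibody binding Bid BH3 peptide; 0% = Mcl-1 plus peptide wells and 100% = peptide-only wells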
TLR4 MyD88 comp: inhibitors of TLR4-MyD88 association in cells, primary screen, cell-based, HeLa CL3-4, BLA complementation, FRET ratio | AID 861, 2007 | HeLa CL3-4 TLR4/MyD88 BLA complementation | Toll-like receptor 4 (Homo sapiens) + Myeloid differentiation primary response protein … | inhibition, % at 8.4 µM | 0.18% of 200,000 active; in the data active means inhibition above about 25%;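 further: 0% = vehicle and 100% = reference inhibitor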
NOD2 RIPK2 PPI: NOD2-RIPK2 binding disruptors in cells, primary screen, fluorescence, CHO cells, BLA complementation; Receptor-interacting serine/threonine-protein kinase 2 (Homo sapiens), O43353; CCF4 ratio; inhibition, % at 4.98 µM; 0.38% of 360,000 active; AID 624267, 2012; in the data active means inhibition above about 21%;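 further: 0% = vehicle only and 100% = reference blocker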
Bim-Mcl-1: inhibitors of Bim peptide binding to Mcl-1, primary screen, biochemical, bead-based flow cytometry, multiplex; Induced myeloid leukemia cell differentiation protein Mcl-1 (Homo sapiens), Q07820; Bim peptide-Mcl-1 binding; inhibition, % at 10 µM; 0.1% of 190,000 active; in the data active means inhibition above about 40%;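 further: 0% = no compound tracer wells and 100% = peptide blocker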
* hit, by the source's call; · = no result given.

SMILES	TLR9-MyD88 inh	Mcl1-Noxa inh	Mcl1 Bid PPI	TLR4 MyD88 comp	NOD2 RIPK2 PPI	Bim-Mcl-1
O=C(Cc1ccc(Cl)cc1)Nc1ncc([N+](=O)[O-])s1	8.5	27.4	-16.0	4.1	-2.6	-3.0
CCCC(c1nnnn1CS(=O)(=O)c1ccc(C)cc1)N1CCN(C2CCCC2)CC1 (stereo not drawn)	7.8	·	·	·	-5.0	·
COc1ccc2[nH]c(=O)c(CNc3cccc(C)c3)cc2c1	2.4	50.9*	-8.1	10.7	-7.1	-5.0
Oc1ccc2ccccc2c1C1Nc2cccc3cccc(c23)N1	-0.9	50.6*	19.9	-6.0	-12.6	1.0
CCOC(=O)c1[nH]cnc1C(=O)Nc1ccncc1	0.5	-11.1	83.4*	-6.5	1.0	-1.0
CCCS(=O)(=O)Nc1ccc2cn[nH]c2c1	6.5	7.1	-21.7	-8.9	-6.7	0.0
O=c1c(Cl)c(N/N=C/c2ccc(Br)cc2)cnn1-c1ccccc1	-6.5	51.6*	63.4*	8.2	-2.0	-3.0
O=C(O)c1ccc(-c2sc(Nc3ccccc3)n[n+]2-c2ccc(F)cc2)cc1	2.4	·	·	·	0.7	·
C=CCn1c(=O)/c(=C2/SC(C)=C(C)N2CC)s/c1=C1/C(=O)N(CC)C(=S)N1c1ccccc1	-2.5	28.7	58.7*	-15.7	2.5	-4.0
CSCCNC(=O)C1(C)CCN1C(=O)CCc1ccccc1 (stereo not drawn)	·	·	·	·	4.9	·
CCNC(=S)N1N=C2c3ccccc3CCC2C1c1ccc(F)cc1 (stereo not drawn)	·	9.5	-13.4	·	-6.7	·
Cc1ccc(/C=C2\SC(=S)N(Cc3ccccc3)C2=O)o1	-2.9	90.3*	-29.0	8.2	4.5	6.0
CCC(C)(C)n1nnnc1C(c1ccc(O)c(OC)c1)N1CCc2ccccc2C1 (stereo not drawn)	8.2	82.0*	26.3	-1.1	-6.8	-4.0
CN1CCC(N(C)C(=O)CNC(=O)c2ccc(C(C)(C)C)cc2)CC1	-0.9	57.5*	-5.2	-19.3	5.9	-2.0
CCOc1ccc(-n2c(=O)c3ccccc3c3ccccc3c2=O)cc1	4.6	7.4	5.8	·	0.9	·
O=C(NCCCN1CCCC1=O)c1cccc(NS(=O)(=O)c2ccc(Br)cc2)c1	-5.2	·	·	·	4.4	·
O=C(NCC(c1cccnc1)N1CCOCC1)c1cccc(Cl)c1 (stereo not drawn)	-7.3	9.8	56.5*	11.6	4.3	-3.0
Oc1ccccc1Nc1nc(NCC2CCCO2)c2ccccc2n1 (stereo not drawn)	1.8	34.9	-53.5	2.5	0.8	3.0
Cn1c(=O)n(C)c2cc3[nH]cnc3cc21	1.0	·	·	·	-4.5	·
CCc1nnc(NC(=O)c2sc3nc4c(cc3c2N)CCCCCC4)s1	5.1	53.2*	42.4	2.3	-3.1	-4.0
O=c1c2ccccc2sn1-c1ccc(Cl)cc1	18.7	·	·	·	11.6	·
Cc1c(NC(=O)c2cccc(NC(=O)COc3ccc(C#N)cc3)c2)c(=O)n(-c2ccccc2)n1C	-2.0	·	·	·	7.0	·
Cc1ccc(/C=C/C(=O)Nc2ccc(N(C)C)cc2)o1	-3.4	94.8*	10.0	-4.8	-0.9	2.0
CN1N=C(C(=O)N2CCCC(C(=O)c3cccc(C(F)(F)F)c3)C2)CCC1=O (stereo not drawn)	-2.2	15.8	-18.9	-8.7	-3.6	48.0*
O=C(Nc1ccc(N2CCCCC2)c(Cl)c1)c1ncn[nH]1	3.2	3.5	-31.6	5.0	-2.5	0.0
SMILES	TLR9-MyD88 inh	Mcl1-Noxa inh	Mcl1 Bid PPI	TLR4 MyD88 comp	NOD2 RIPK2 PPI	Bim-Mcl-1
COc1ccc(Cl)cc1-n1c(=S)sc2c(=O)[nH]c(SCC(=O)C(C)(C)C)nc21	-5.7	·	·	·	1.8	·
CN1C(=O)/C(=C/c2coc3ccc(O)cc3c2=O)SC1=S	-0.6	53.8*	-5.3	·	-2.0	·
Cc1c(Cl)cnc(NC(=O)COC(=O)c2ccc3ncsc3c2)c1Cl	3.6	58.4*	66.0*	8.0	1.6	-3.0
CSc1nc(SCCO)c2sc3nc(-c4ccco4)c4c(c3c2n1)CC(C)(C)OC4	-7.3	99.2*	84.7*	-4.6	-7.7	6.0
O=C([C@H]1O[C@@H](n2ccc(=O)[nH]c2=O)[C@H](O)[C@@H]1O)N1CCSC1	·	·	·	·	-3.6	·
S=c1[nH]nc(-c2cc(-c3ccccc3)n[nH]2)n1/N=C/c1ccccc1	7.7	-12.7	-103.3	·	-1.2	·
Cc1cc(NC(=O)CSc2nnc3c(C)cc4ccccc4n23)no1	-4.6	2.4	-20.9	-10.5	-3.4	0.0
COc1ccc2c(c1)CC(C1(O)C(=O)Nc3ccccc31)C2=O (stereo not drawn)	-2.0	3.1	1.4	4.2	-4.5	0.0
Cc1ccc(C=C2C(Cl)=C(Cl)C(Cl)=C2Cl)cc1	·	52.8*	-0.8	·	·	·
CCCCn1c(N)c(N(CC(C)C)C(=O)CCCn2c(=O)oc3ccccc32)c(=O)[nH]c1=O	8.2	·	·	·	-3.3	·
Cc1cc(C)n(S(=O)(=O)c2ccc3oc(=O)ccc3c2)n1	11.0	·	·	·	4.5	·
O=C(Cc1ccc(Br)cc1)Nc1ncc([N+](=O)[O-])s1	0.5	70.3*	-19.8	·	5.1	·
NC(=S)N/N=C/c1ccc(-c2cc(Cl)cc(Cl)c2)o1	2.6	32.9	-7.9	-2.2	-10.8	-1.0
N/C(=N\OS(=O)(=O)c1ccc2ccccc2c1)c1ccccn1	-5.5	-10.5	-3.4	1.1	-8.9	1.0
O=C(O)CC(C(=O)O)N1C(=O)/C(=C/c2ccc(-c3nc4ccccc4s3)o2)SC1=S (stereo not drawn)	2.2	5.4	-18.6	2.4	-5.5	3.0
CC(C)NC(=O)COc1ccc(S(=O)(=O)N(C)Cc2ccccc2)cc1	-1.4	2.9	-18.4	·	1.6	·
COc1ccc(S(=O)(=O)Nc2ccc3c(c2)OCCO3)cc1OC	-3.7	·	·	·	-2.5	·
O=C(COC(=O)C1CCN(S(=O)(=O)c2cc([N+](=O)[O-])ccc2Cl)CC1)Nc1ncc(Cl)cc1Cl	0.1	69.1*	-9.7	-9.5	-0.3	0.0
O=C(NC1CC1)c1cc(-c2ccco2)nc2ccccc12	-0.9	104.9*	38.9	·	-6.0	·
Oc1ccc(-c2nc(-c3ccc(O)c(O)c3)cs2)cc1	0.1	59.0*	-2.1	0.0	7.8	0.0
COc1cccc2c(SCC(=O)N/N=C/c3ccc(O)c(O)c3)cc(C)nc12	·	63.6*	-15.6	8.0	1.4	10.0
